From PubChem
PfGluPho inh = PfG6PD (Plasmodium falciparum) enzyme inhibition; AID 504690; inhibition, % at 20 µM; PfGluPho enzyme, NADPH resazurin-diaphorase fluorescence; actives 0.78% (n = 350,000);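 active = inhibition reaching at least a set limit at 20 µM in the primary screen, cut at about 59% in these data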;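 note: 0% = DMSO wells with substrate and 100% = DMSO wells lacking glucose-6-phosphate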
FAS TE block = blocks the thioesterase domain of human fatty acid synthase; P49327; recombinant FAS-TE, OMFH fluorogenic substrate, fluorescence endpoint; inhibition, % at 15 µM; actives 0.67% (n = 360,000);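 active = compounds whose normalised, plate-corrected inhibition of enzyme fluorescence in the single-dose primary screen is 50% or more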;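 note: 0% = DMSO with enzyme and 100% = substrate without enzyme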
Neddylation inh = blocks human cullin neddylation | actives 0.58% (n = 360,000) | TR-FRET cullin neddylation, biochemical | calls only at 25 µM; in the data active = inhibition above about 36%
Target sequence (P61081 whole entry, looked up): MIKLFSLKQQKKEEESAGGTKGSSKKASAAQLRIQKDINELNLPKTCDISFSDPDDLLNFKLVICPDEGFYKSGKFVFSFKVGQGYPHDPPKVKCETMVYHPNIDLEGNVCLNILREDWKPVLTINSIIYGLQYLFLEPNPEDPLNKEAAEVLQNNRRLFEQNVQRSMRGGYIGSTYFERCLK
Target sequence (Q13564 whole entry, looked up): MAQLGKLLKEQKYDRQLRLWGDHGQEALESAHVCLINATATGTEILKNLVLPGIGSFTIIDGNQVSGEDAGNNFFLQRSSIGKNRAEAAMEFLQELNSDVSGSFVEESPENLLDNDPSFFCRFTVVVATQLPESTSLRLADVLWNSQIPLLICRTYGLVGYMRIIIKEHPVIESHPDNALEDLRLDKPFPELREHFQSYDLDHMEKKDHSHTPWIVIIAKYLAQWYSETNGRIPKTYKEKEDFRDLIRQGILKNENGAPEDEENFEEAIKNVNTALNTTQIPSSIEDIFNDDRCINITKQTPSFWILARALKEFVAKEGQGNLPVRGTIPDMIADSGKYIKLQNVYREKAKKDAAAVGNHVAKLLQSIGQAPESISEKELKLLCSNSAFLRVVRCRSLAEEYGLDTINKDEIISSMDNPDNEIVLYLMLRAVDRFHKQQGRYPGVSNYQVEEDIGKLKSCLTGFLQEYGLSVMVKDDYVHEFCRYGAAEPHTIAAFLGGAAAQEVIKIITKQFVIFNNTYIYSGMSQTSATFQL
KLK7 zymogen act = proKLK7 (human) activation, primary screen; purified proKLK7, EDANS-DABCYL substrate fluorescence; 100% is mature enzyme control, 0% vehicle; actives 0.9% (n = 370,000); activation, % at 7 µM;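 active = activation above the mean of all tested compounds plus 3 SD, computed per campaign excluding outliers beyond control limits, cut at about 13% in these data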
PfGluPho conf = PfG6PD inhibition, single-dose confirmed. shares compounds with PfGluPho inh. recombinant PfGluPho, NADPH-diaphorase-resazurin fluorescence. inhibition, % at 20 µM. actives 34% (n = 2,400);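 active = inhibition of at least 50% at 20 µM in any single replicate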;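 note: 0% = DMSO with substrate and 100% = DMSO lacking glucose-6-phosphate substrate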
Diaph ctr 10uM = counter-screen for P. falciparum G6PD inhibitors: diaphorase inhibitors, oxidizers | actives 39% (n = 820) | inhibition, % at 20 µM | diaphorase-coupled resazurin reduction, fluorescence, NADPH 10 uM | shares compounds with PfGluPho inh;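 active = average inhibition reaching 50% or more with the compound at 20 µM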;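 note: resorufin red fluorescence formed as diaphorase reduces resazurin using NADPH; 0% = DMSO with enzyme and 100% = DMSO without enzyme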
Diaphorase 30uM = inhibits diaphorase or oxidizes, flagging false PfG6PD hits; shares compounds with PfGluPho inh; Diaphorase/resazurin coupled assay, resorufin fluorescence, 30 uM NADPH; inhibition, % at 20 µM; actives 29% (n = 820);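 active = inhibition averaging 50% or more, tested at 20 µM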;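 note: 0% = DMSO with enzyme and 100% = DMSO wells lacking diaphorase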
Active calls of the source: *. Sampled rows, rich in hits. Any-hit rate of the full collection: about 2.7%.

How did COc1nc(OC)nc(N2CCC(C(=O)N(C)Cc3ccco3)CC2)n1 do in these assays?
KLK7 zymogen act: 1

What do the screens show for `CC(c1ccccc1)N1C(=O)c2cccnc2C1=O` (stereo not given)?
PfGluPho inh: -17; FAS TE block: -3; Neddylation inh: inactive; KLK7 zymogen act: 0

Results for CCc1ccccc1Oc1nc(NC(C)C)nc2ccsc12 ?
FAS TE block: 13; Neddylation inh: inactive; KLK7 zymogen act: 0

What do the screens show for `CC1=NOC(=O)/C1=C\c1ccc(-c2cc(Cl)ccc2Cl)o1`?
PfGluPho inh: 80*; FAS TE block: -5; Neddylation inh: inactive; KLK7 zymogen act: 0; PfGluPho conf: 11

Results for CCOC(=O)c1cccc(NC(=O)CN(C)S(=O)(=O)c2ccc(Cl)s2)c1 ?
KLK7 zymogen act: 0

What do the screens show for `O=C(CNc1ccccc1)c1ccc([N+](=O)[O-])cc1`?
PfGluPho inh: 64*; FAS TE block: 7; Neddylation inh: inactive; KLK7 zymogen act: -1; PfGluPho conf: 2

How did COc1ccccc1CNC(=O)NCCCN1CCN(c2ccc(F)cc2)CC1 do in these assays?
KLK7 zymogen act: 0

What do the screens show for `COc1ccc(-c2cc(=O)c3cc(O)ccc3o2)cc1`?
PfGluPho inh: -5; FAS TE block: -5; Neddylation inh: active; KLK7 zymogen act: 0

What do the screens show for `O=C(Nc1cccc(S(=O)(=O)Nc2ccccc2F)c1)c1ccc2ccccc2n1`?
PfGluPho inh: 76*; FAS TE block: 19; Neddylation inh: inactive; KLK7 zymogen act: 0; PfGluPho conf: 49

Results for CSCCC(C(=O)Nc1c(C)cccc1C)N(Cc1ccccc1)Cc1ccccc1 (stereo not given) ?
FAS TE block: 29; Neddylation inh: inactive; KLK7 zymogen act: 0

What do the screens show for `CCCCCCN1CCN(C2CN(Cc3cn(Cc4ccccc4)nn3)S(=O)(=O)C2)CC1` (stereo not given)?
FAS TE block: -2; Neddylation inh: inactive; KLK7 zymogen act: 0

What do the screens show for `COC(=O)[C@]12C[C@H](CC(=O)NCCc3ccccc3OC)C(=O)N(Cc3ccco3)C1=C[C@H](COCc1ccccc1)O[C@@H]2C`?
KLK7 zymogen act: 0

What do the screens show for `CC1(OC(=O)C2CCCC2)C(=O)C=C2C=C(c3ccsc3)N(C3CC3)C=C2C1=O` (stereo not given)?
PfGluPho inh: 80*; FAS TE block: -8; Neddylation inh: inactive; KLK7 zymogen act: 1; PfGluPho conf: 28

What do the screens show for `COC(=O)[C@]12C[C@H](CC(=O)NCc3cccc(C(F)(F)F)c3)C(=O)N(Cc3ccccc3)C1=C[C@H](C(C)(C)C)O[C@@H]2C`?
KLK7 zymogen act: 0

What do the screens show for `O=C(CCc1ccccc1)N[C@H]1[C@@H](OC(=O)c2cnccn2)CCC[C@@]12C(=O)N(Cc1ccccc1)c1ccccc12`?
KLK7 zymogen act: 1

Results for COc1ccc(NC(=O)N2c3ccc(OC)cc3C(C)=CC2(C)C)cc1 ?
PfGluPho inh: 57; FAS TE block: 1; Neddylation inh: active; KLK7 zymogen act: -12

How did CC1=C(C)CS(=O)N(S(=O)(=O)c2ccccc2)C1 (stereo not given) do in these assays?
PfGluPho inh: 55; FAS TE block: 8; Neddylation inh: inactive; KLK7 zymogen act: 0

Results for CCCCCCCCNS(=O)(=O)CC1NCc2cc(F)ccc21 (stereo not given) ?
KLK7 zymogen act: 0

What do the screens show for `O=C(NC1CCCCC1)C(=S)NCCc1ccccc1`?
PfGluPho inh: 65*; FAS TE block: 16; Neddylation inh: inactive; KLK7 zymogen act: -1; PfGluPho conf: 4

How did Cc1ccc(S(=O)(=O)/N=C2/C=C(Sc3ncn[nH]3)C(=O)c3ccccc32)cc1 do in these assays?
PfGluPho inh: 120*; FAS TE block: -1; Neddylation inh: inactive; PfGluPho conf: 103*; Diaph ctr 10uM: 89*; Diaphorase 30uM: 93*

What do the screens show for `S=c1[nH]nc(-c2cc(-c3ccccc3)n[nH]2)n1/N=C/c1cccc2ccccc12`?
KLK7 zymogen act: -1

How did COc1cc(C(=S)N2CCCC2)cc(Cl)c1OCC(=O)Nc1ccc(C)cc1C do in these assays?
PfGluPho inh: 64*; FAS TE block: 14; Neddylation inh: inactive; KLK7 zymogen act: 0; PfGluPho conf: -1

Results for O=C(CN1CCN(c2ccc(O)cc2)CC1)Nc1ccc2c(c1)OCCO2 ?
PfGluPho inh: 71*; FAS TE block: 0; Neddylation inh: inactive; KLK7 zymogen act: 1; PfGluPho conf: 21

How did O=C(N/N=C/c1cccc(Oc2ccc([N+](=O)[O-])cc2[N+](=O)[O-])c1)c1cncc(Br)c1 do in these assays?
PfGluPho inh: 98*; FAS TE block: 28; Neddylation inh: inactive; KLK7 zymogen act: 1; PfGluPho conf: 69*; Diaph ctr 10uM: 69*; Diaphorase 30uM: 58*

Results for O=C(CCCC(=O)Nc1ccc(Br)cc1)N/N=C/c1ccccc1 ?
PfGluPho inh: 60*; FAS TE block: 3; Neddylation inh: inactive; KLK7 zymogen act: 0; PfGluPho conf: 42

Results for Cn1nc([N+](=O)[O-])c2c(-c3nc4ccccc4s3)c(N)n(C3CCCCC3)c2c1=O ?
PfGluPho inh: 77*; FAS TE block: 2; Neddylation inh: inactive; KLK7 zymogen act: 0; PfGluPho conf: -3

Results for O=C(CCCOc1ccc(Cl)cc1Cl)N/N=C/c1ccc(Cl)cc1 ?
PfGluPho inh: 62*; FAS TE block: 8; Neddylation inh: inactive; KLK7 zymogen act: 1; PfGluPho conf: 21

Results for COc1cccc(-c2[nH]nc3c2C(c2ccsc2)C(C#N)=C(N)O3)c1 (stereo not given) ?
PfGluPho inh: 61*; FAS TE block: 11; Neddylation inh: inactive; KLK7 zymogen act: -1; PfGluPho conf: 34

What do the screens show for `CN(CC(=O)Nc1ccccc1Br)C(=O)c1ccccc1OCc1ccc(Cl)cc1`?
PfGluPho inh: 59*; FAS TE block: 29; Neddylation inh: inactive; KLK7 zymogen act: 0; PfGluPho conf: 30

What do the screens show for `COc1ccc(CN2C[C@@]3(O)CC[C@@H](O)[C@@H](OC)[C@@H]3[C@@]2(C)[C@H](O)CC=C(C)C)cc1`?
KLK7 zymogen act: 0

Results for Oc1ccccc1-c1nc2c3ccccc3c3ccccc3c2[nH]1 ?
PfGluPho inh: 43; FAS TE block: 22; KLK7 zymogen act: -27

How did CC(=O)N(Cc1ccc(F)cc1)C1=C(NCc2ccccc2)C(=O)c2ccccc2C1=O do in these assays?
PfGluPho inh: 71*; FAS TE block: 14; Neddylation inh: inactive; PfGluPho conf: 46
